Measured values: PubChem BioAssay
Several values for one entry are separate records, joined by “and”; a condition that tells them apart may be missing. Identical values can stand only once. Activity calls are given as the source filed them.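 How the source made its calls, unless noted: active means thallium flux through the channel raised or lowered by more than 3 SD from vehicle-only wells, actives on both sides; inactive means the rest.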

Legend:
F380Y = assay: modulators of BK channel variants, profiling panel, selectivity assay, cell-based, U2OS BacMam, thallium flux, beta subunits (AID 1259406); conditions: at 30 µM;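 further: initial slope of Thallos dye fluorescence rise after thallium is added; log ratio against the mean of 0.3% DMSO vehicle wells on the same plate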
F380Y/beta1 = assay: as above; conditions: at 30 µM
F380Y/beta2Delta = assay: as above; conditions: at 30 µM
F380Y/beta4 = assay: as above; conditions: at 30 µM
[1] = biological target: Calcium-activated potassium channel subunit alpha-1 (Homo sapiens) + Leucine-rich repeat-containing protein 26 (Homo sapiens) (UniProt Q12791+Q2I0M4); assay: as above; conditions: F380Y/Slo1WT/gamma1, at 30 µM
Sequence of Calcium-activated potassium channel subunit alpha-1 (Homo sapiens) + Leucine-rich repeat-containing protein 26 (Homo sapiens) (Q2I0M4 whole entry, looked up, one chain of several): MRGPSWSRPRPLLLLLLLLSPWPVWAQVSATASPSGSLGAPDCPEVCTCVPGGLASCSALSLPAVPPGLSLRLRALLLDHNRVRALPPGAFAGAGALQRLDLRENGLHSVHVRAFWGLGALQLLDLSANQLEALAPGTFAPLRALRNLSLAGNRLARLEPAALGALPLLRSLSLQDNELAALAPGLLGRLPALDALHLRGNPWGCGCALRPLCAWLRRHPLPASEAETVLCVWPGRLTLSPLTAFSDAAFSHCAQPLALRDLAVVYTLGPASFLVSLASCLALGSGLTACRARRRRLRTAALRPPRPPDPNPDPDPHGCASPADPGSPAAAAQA

R275C = assay: as above; conditions: at 30 µM
R275C/beta1 = assay: as above; conditions: at 30 µM
R275C/beta2Delta = assay: as above; conditions: at 30 µM
R275C/beta4 = assay: as above; conditions: at 30 µM
R275C/Slo1WT/beta2 = assay: as above; conditions: at 30 µM
[2] = liver-stage malaria parasite growth inhibition, primary screen, cell-based, HepG2, luciferase luminescence, HepG2 viability (AID 624349; in the data active means parasite load remaining mostly below about 12%, no sharp cut-off; inactive means mostly above about 10%;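 further: 100% = mean of DMSO negative control wells on the same plate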); conditions: P. berghei liver stage in HepG2, luciferase luminescence, concentration not given here; parasite load remaining: stronger effect = lower value; viability: measured here: HepG2 viability without parasites
[3] = Cy5 fluorescence interference with SSB-bound oligo, artefact control for HCV NS3 helicase inhibitor project, biochemical, NIH Clinical Collection, E. coli SSB (AID 743268; call rule not given here)
[4] = system: Hepatitis C virus NS3 helicase; assay: HCV NS3 helicase inhibitors, primary screen, biochemical, fluorescence polarization, NIH Clinical Collection (AID 743270; call rule not given here); conditions: NS3 helicase binding to Cy5-dT15 DNA, stronger effect = higher value, concentration not given here
[5] = biological target: Single-stranded DNA-binding protein (Escherichia coli (strain K12)) (UniProt P0AGE0); assay: E. coli SSB displacement from DNA, counter-screen for HCV NS3 helicase inhibitor project, biochemical, fluorescence polarization, NIH Clinical Collection (AID 743271; in the data active means inhibition above about 28%); conditions: stronger effect = higher value, concentration not given here
[6] = fluorescence interference in NS3h assay format, artefact control for HCV NS3 helicase inhibitor project, biochemical, NIH Clinical Collection (AID 743272; call rule not given here;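 further: HCV NS3 helicase with a Cy5 labelled single stranded DNA probe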); conditions: fluorescence interference counterscreen, stronger effect = lower value
[7] = modulation of C. elegans fzo-1 (AID 1259413; call rule not given here;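 further: fzo-1 mutant C. elegans worms in liquid wells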); conditions: C. elegans fzo-1 modulator screen, mean read-out; stronger effect = higher value
[8] = differential killing of epithelial or mesenchymal cells, primary screen, imaging, PC-3E GFP, TEM4-18 mCherry, co-culture (AID 1345086;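 active means compounds killing one labelled cell type while sparing the other, by normalised counts and ratio limits, not self-fluorescent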;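 on all read-outs here: cells exposed to compound for 72 h before imaging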;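 on red/green cell ratio (normalised): normalised mesenchymal count divided by normalised epithelial count so high means epithelial killing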); conditions: imaging cell counts, at 1 µM; for red/green cell ratio (normalised): actives lie on both sides, counts scaled to control wells, 1 = unselective
[9] = sensitizers of A549 cells to miR-34 induction, primary screen, imaging, A549 dox-inducible miR-34, nuclei and caspase counts (AID 1347080;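 active means compounds whose cell count with miR-34 switched on is under 0.7 times the count with it off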); conditions: A549 miR-34 inducible, Hoechst nuclei count, 48 h
[10] = survival rescue of mitochondrial mutant cells in low glucose, primary screen, MELAS cybrids, Rieske KO mouse fibroblasts, CellTiter-Glo (AID 1508586;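 active means mean z-score across replicates of 1.96 or higher in either the MELAS or the Rieske mutant cell line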;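 further: z relative to plate mean and SD of compound and empty wells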)
[11] = measured here: epithelial PC-3E GFP cell survival
[12] = measured here: mesenchymal TEM4-18 mCherry cell survival
[13] = stronger effect = lower value, cell number ratio, induced over uninduced
[14] = measured here: relative caspase fold change +Dox/-Dox
[15] = measured here: total cells with miR-34 induction, stronger effect = lower value
[16] = measured here: total cells without miR-34 induction
[17] = MELAS cybrid survival, CellTiter-Glo 48 h, stronger effect = higher value
[18] = Rieske KO mouse fibroblast survival, CellTiter-Glo 72 h

## COC(=O)c1sc(-c2ccc(Cl)cc2)cc1NC(=O)c1ccc2nsnc2c1
F380Y
  log fold change Tl+ flux: 0.0226 (inactive)
F380Y/beta1
  log fold change Tl+ flux: 0.0354 (inactive)
F380Y/beta2Delta
  log fold change Tl+ flux: 0.0206 (inactive)
F380Y/beta4
  log fold change Tl+ flux: 0.0283 (inactive)
[1]
  log fold change Tl+ flux: 0.00872 (inactive)
R275C
  log fold change Tl+ flux: 0.0185 (inactive)
R275C/beta1
  log fold change Tl+ flux: -0.00968 (inactive)
R275C/beta2Delta
  log fold change Tl+ flux: -0.0231 (inactive)
R275C/beta4
  log fold change Tl+ flux: -0.00956 (inactive)
R275C/Slo1WT/beta2
  log fold change Tl+ flux: 0.0403 (inactive)

## COc1ccc2c(OC(C)=O)coc2c1
F380Y
  log fold change Tl+ flux: 0.00358 (inactive)
F380Y/beta1
  log fold change Tl+ flux: -0.0482 (inactive)
F380Y/beta2Delta
  log fold change Tl+ flux: -0.00847 (inactive)
F380Y/beta4
  log fold change Tl+ flux: -0.0157 (inactive)
[1]
  log fold change Tl+ flux: -0.0163 (inactive)
R275C
  log fold change Tl+ flux: 0.00531 (inactive)
R275C/beta1
  log fold change Tl+ flux: -0.00826 (inactive)
R275C/beta2Delta
  log fold change Tl+ flux: 0.012 (inactive)
R275C/beta4
  log fold change Tl+ flux: 0.0182 (inactive)
R275C/Slo1WT/beta2
  log fold change Tl+ flux: -0.00513 (inactive)

## N#Cc1c(F)cccc1NC1CCN(Cc2ccccc2)CC1
F380Y
  log fold change Tl+ flux: -0.0529 (inactive)
F380Y/beta1
  log fold change Tl+ flux: -0.0783 (inactive)
F380Y/beta2Delta
  log fold change Tl+ flux: -0.0626 (inactive)
F380Y/beta4
  log fold change Tl+ flux: -0.103 (active)
[1]
  log fold change Tl+ flux: -0.0887 (inactive)
R275C
  log fold change Tl+ flux: -0.0649 (inactive)
R275C/beta1
  log fold change Tl+ flux: -0.0261 (inactive)
R275C/beta2Delta
  log fold change Tl+ flux: -0.0118 (inactive)
R275C/beta4
  log fold change Tl+ flux: -0.0356 (inactive)
R275C/Slo1WT/beta2
  log fold change Tl+ flux: -0.0644 (inactive)

## CCOC(=O)c1sc(SC)nc1N
F380Y
  log fold change Tl+ flux: -0.000489 (inactive)
F380Y/beta1
  log fold change Tl+ flux: -0.00635 (inactive)
F380Y/beta2Delta
  log fold change Tl+ flux: 0.00305 (inactive)
F380Y/beta4
  log fold change Tl+ flux: 0.00634 (inactive)
[1]
  log fold change Tl+ flux: -0.00935 (inactive)
R275C
  log fold change Tl+ flux: 0.0886 (active)
R275C/beta1
  log fold change Tl+ flux: -0.00543 (inactive)
R275C/beta2Delta
  log fold change Tl+ flux: -0.0273 (inactive)
R275C/beta4
  log fold change Tl+ flux: -0.000536 (inactive)
R275C/Slo1WT/beta2
  log fold change Tl+ flux: 0.0235 (inactive)

## CN(C)CCc1c[nH]c2ccc(Cn3cncn3)cc12
[2]
  parasite load remaining: 45% (inactive) and 103% (inactive)
  viability: 99.5% and 78.1%
[3]
  fluorescence ratio: 1.13 (inactive)
[4]
  inhibition: 0.4% (inactive)
[5]
  inhibition: 5.29% (inactive)
[6]
  fluorescence ratio: 0.91 (inactive)
[7]
  mean signal: 236 (inactive)
[8]
  red/green cell ratio (normalised): 0.92 (inactive)
[8]; [11]
  normalised cell number: 1.24
[8]; [12]
  normalised cell number: 1.13
[9]; [13]
  fold change: 0.991 (inactive) and 0.886 (inactive) and 0.916 (inactive)
[9]; [14]
  fold change: 1.31 and 0.982 and 5.76
[9]; [15]
  cell count: 7610 and 7730 and 12300
[9]; [16]
  cell count: 7680 and 8720 and 13400
[10]; [17]
  z-score: -0.276 (inactive) and 0.545 (inactive)
[10]; [18]
  z-score: 0.697 and -0.263
F380Y
  log fold change Tl+ flux: -0.0521 (inactive)
F380Y/beta1
  log fold change Tl+ flux: -0.0483 (inactive)
F380Y/beta2Delta
  log fold change Tl+ flux: 0 (inactive)
F380Y/beta4
  log fold change Tl+ flux: 0.0107 (inactive)
[1]
  log fold change Tl+ flux: 0.0357 (inactive)
R275C
  log fold change Tl+ flux: -0.121 (active)
R275C/beta1
  log fold change Tl+ flux: -0.00809 (inactive)
R275C/beta2Delta
  log fold change Tl+ flux: -0.0421 (inactive)
R275C/beta4
  log fold change Tl+ flux: 0.00222 (inactive)
R275C/Slo1WT/beta2
  log fold change Tl+ flux: 0.0127 (inactive)

## Cc1cnc(C(=O)NCCc2ccc(S(=O)(=O)NC(=O)NC3CCCCC3)cc2)cn1
[3]
  fluorescence ratio: 1.05 (inactive)
[4]
  inhibition: -5% (inactive)
[5]
  inhibition: -2% (inactive)
[6]
  fluorescence ratio: 0.98 (inactive)
[7]
  mean signal: 228 (inactive)
[8]
  red/green cell ratio (normalised): 1.07 (inactive)
[8]; [11]
  normalised cell number: 0.87
[8]; [12]
  normalised cell number: 0.93
[10]; [17]
  z-score: 0.0771 (inactive) and 0.00808 (inactive) and -0.837 (inactive)
[10]; [18]
  z-score: 0.368 and 0.143 and -0.894
F380Y
  log fold change Tl+ flux: -0.0483 (inactive)
F380Y/beta1
  log fold change Tl+ flux: -0.0347 (inactive)
F380Y/beta2Delta
  log fold change Tl+ flux: -0.0103 (inactive)
F380Y/beta4
  log fold change Tl+ flux: 0.0321 (inactive)
[1]
  log fold change Tl+ flux: -0.0267 (inactive)
R275C
  log fold change Tl+ flux: 0.0214 (inactive)
R275C/beta1
  log fold change Tl+ flux: 0.0314 (inactive)
R275C/beta2Delta
  log fold change Tl+ flux: 0.0193 (inactive)
R275C/beta4
  log fold change Tl+ flux: 0.0322 (inactive)
R275C/Slo1WT/beta2
  log fold change Tl+ flux: 0.0429 (inactive)

## CN/C(=C\[N+](=O)[O-])NCCSCc1csc(CN(C)C)n1
[2]
  parasite load remaining: 44.5% (inactive) and 113% (inactive)
  viability: 104% and 78.4%
[3]
  fluorescence ratio: 1.02 (inactive)
[4]
  inhibition: 1.19% (inactive)
[5]
  inhibition: -0.1% (inactive)
[6]
  fluorescence ratio: 0.97 (inactive)
[7]
  mean signal: 274 (inactive)
[8]
  red/green cell ratio (normalised): 0.9 (inactive)
[8]; [11]
  normalised cell number: 1.14
[8]; [12]
  normalised cell number: 1.02
[9]; [13]
  fold change: 0.871 (inactive)
[9]; [14]
  fold change: 5.48
[9]; [15]
  cell count: 11400
[9]; [16]
  cell count: 13100
F380Y
  log fold change Tl+ flux: 0.0132 (inactive)
F380Y/beta1
  log fold change Tl+ flux: -0.0313 (inactive)
F380Y/beta2Delta
  log fold change Tl+ flux: 0.0292 (inactive)
F380Y/beta4
  log fold change Tl+ flux: 0.0177 (inactive)
[1]
  log fold change Tl+ flux: -0.0126 (inactive)
R275C
  log fold change Tl+ flux: 0.0141 (inactive)
R275C/beta1
  log fold change Tl+ flux: -0.02 (inactive)
R275C/beta2Delta
  log fold change Tl+ flux: -0.0114 (inactive)
R275C/beta4
  log fold change Tl+ flux: -0.00775 (inactive)
R275C/Slo1WT/beta2
  log fold change Tl+ flux: 0.0359 (inactive)

## CN1CC(=O)N2[C@H](c3ccc4c(c3)OCO4)c3[nH]c4ccccc4c3C[C@@H]2C1=O
[2]
  parasite load remaining: 101% (inactive)
  viability: 81.8%
[3]
  fluorescence ratio: 1 (inactive)
[4]
  inhibition: -0.4% (inactive)
[5]
  inhibition: -0.1% (inactive)
[6]
  fluorescence ratio: 1 (inactive)
[7]
  mean signal: 261 (inactive)
[8]
  red/green cell ratio (normalised): 1 (inactive)
[8]; [11]
  normalised cell number: 1.08
[8]; [12]
  normalised cell number: 1.07
F380Y
  log fold change Tl+ flux: 0.0711 (inactive)
F380Y/beta1
  log fold change Tl+ flux: 0.0938 (inactive)
F380Y/beta2Delta
  log fold change Tl+ flux: 0.00366 (inactive)
F380Y/beta4
  log fold change Tl+ flux: 0.0361 (inactive)
[1]
  log fold change Tl+ flux: -0.0237 (inactive)
R275C
  log fold change Tl+ flux: -0.0348 (inactive)
R275C/beta1
  log fold change Tl+ flux: 0.198 (active)
R275C/beta2Delta
  log fold change Tl+ flux: 0.0543 (inactive)
R275C/beta4
  log fold change Tl+ flux: 0.0558 (inactive)
R275C/Slo1WT/beta2
  log fold change Tl+ flux: 0.00498 (inactive)
